Consider seven molecules from PubChem BioAssay (NCI).

“And” between values parts separate entries of the source, which are not always exact repeats. Equal entries are not always repeated. This is part of a sample that, as a whole, favours compounds with a hit. Of some 79,000 tested, about 15% had one in any assay. Some structures have more than one record in an assay (separate samples or runs), and their calls can disagree. The source made the active and inactive calls. Rule as the data show it: active = growth inhibition above about 70%; inactive = the rest.

A short description of assay [1]: NCI Yeast Anticancer Drug Screen. Data for the rad50 strain (AID 155).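 Also: 0% = growth of vehicle-only cultures of the same strain.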 The following applies: S. cerevisiae rad50 strain growth inhibition, stronger effect = higher value. In outline: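 A DNA repair-deficient yeast mutant serves as the test organism; compound-induced growth inhibition is calculated against vehicle-treated cells.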
Assay [2] in a line: NCI Yeast Anticancer Drug Screen. Data for the mec2-1 strain (AID 157). The following applies: S. cerevisiae mec2-1 strain, stronger effect = higher value. A digest of the protocol: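 Readout is yeast growth inhibition, normalised to vehicle-treated controls, in the mec2-1 strain exposed to compound.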
Assay [3] can be described thus: NCI Yeast Anticancer Drug Screen. Data for the sgs1 mgt1 strain (AID 161).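 Also: 0% = growth of cultures given vehicle only.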 The conditions noted are these: S. cerevisiae sgs1 mgt1 strain, stronger effect = higher value. In outline: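 Compounds are added to genetically altered yeast, and growth is compared with cultures given vehicle alone to give percent inhibition.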
The nature of assay [4]: NCI Yeast Anticancer Drug Screen. Data for the cln2 rad14 strain (AID 165).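 Also: 0% = growth equal to vehicle treated cultures.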 The following applies: S. cerevisiae cln2 rad14 strain, stronger effect = higher value. A digest of the protocol:
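Relative to vehicle controls, growth inhibition of compound-treated cln2 rad14 yeast was recorded.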

A short description of assay [5]: NCI Yeast Anticancer Drug Screen. Data for the bub3 strain (AID 167). The conditions noted are these: S. cerevisiae bub3 mutant strain, stronger effect = higher value. A digest of the protocol: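 Inhibition values come from growth of compound-treated mutant yeast normalised to vehicle-treated controls.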
A short description of assay [6]: NCI Yeast Anticancer Drug Screen. Data for the mlh1 rad18 strain (AID 175). The conditions noted are these: S. cerevisiae mlh1 rad18 strain growth inhibition, stronger effect = higher value. A digest of the protocol: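 Test agents were incubated with a yeast strain of defined genotype (DNA damage repair defect). Inhibition of growth was derived by comparison with vehicle-exposed cultures.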

[7] abbreviates: at 5.0 µM (retest, dose inferred, filed as 0.5).
The mark [8] stands for this setting: at 50.0 µM (retest, dose inferred, filed as 5.0).

Turning to `Cc1ncc(C[n+]2cccc(CCO)c2C)c(N)n1`, the growth inhibition is 4% (inactive) and 16% (inactive) in assay [1] (setting [7]); 31% (inactive) and 48% (inactive) in assay [1] (setting [8]); 55.7% (inactive) and 46.5% (inactive) in assay [1] (at 50.0 µM); 19% (inactive) and 11% (inactive) in assay [2] (setting [7]); 60% (inactive) and 49% (inactive) in assay [2] (setting [8]); 40.5% (inactive) and 38% (inactive) in assay [2] (at 50.0 µM). The growth inhibition in assay [3] (setting [7]) was -15% (inactive) and 10% (inactive); in assay [3] (setting [8]) it was 62% (inactive) and 68% (inactive); in assay [3] (at 50.0 µM), 87.5% (active) and 64% (inactive); in assay [4] (setting [7]), 1% (inactive) and 9% (inactive); in assay [4] (setting [8]), 24% (inactive) and 18% (inactive); in assay [4] (at 50.0 µM), 58.1% (inactive) and 24.5% (inactive). In addition, the growth inhibition in assay [5] (setting [7]) was -4% (inactive) and 5% (inactive); in assay [5] (setting [8]) it was 14% (inactive) and 36% (inactive); in assay [5] (at 50.0 µM), 8.65% (inactive) and 29.9% (inactive); in assay [6] (setting [7]) it was 10% (inactive) and 15% (inactive); in assay [6] (setting [8]), 63% (inactive) and 48% (inactive); in assay [6] (at 50.0 µM), 72% (active) and 71.2% (active).

Regarding `O=C(O)C#CC(=O)O`, the growth inhibition in assay [1] (setting [7]) is 22% (inactive); in assay [1] (setting [8]), 76% (active); in assay [1] (at 50.0 µM) it was 76.2% (active) and 1.25% (inactive); in assay [2] (setting [7]), 20% (inactive); in assay [2] (setting [8]), 20% (inactive); in assay [2] (at 50.0 µM) it was 85.7% (active) and -6.9% (inactive). The growth inhibition in assay [3] (setting [7]) is 28% (inactive); in assay [3] (setting [8]) it was 63% (inactive); in assay [3] (at 50.0 µM) it was 76.2% (active) and 12.3% (inactive); in assay [4] (setting [7]) it was 31% (inactive); in assay [4] (setting [8]), 30% (inactive); in assay [4] (at 50.0 µM), 17.6% (inactive) and 1.65% (inactive). The growth inhibition in assay [5] (setting [7]) was 26% (inactive); in assay [5] (setting [8]), 38% (inactive); in assay [5] (at 50.0 µM), 60% (inactive) and -7.7% (inactive); in assay [6] (setting [7]) it was 35% (inactive); in assay [6] (setting [8]) it was 60% (inactive); in assay [6] (at 50.0 µM) it was 75.5% (active) and 15.1% (inactive).

Turning to `COc1cc2c(c3c1/c(=N/N(C)C)c1ccccc1n3C)C=CC(C)(C)O2`, the growth inhibition in assay [1] (setting [7]) was 23% (inactive); in assay [1] (setting [8]) it was 85% (active); in assay [1] (at 50.0 µM), 69.3% (inactive); in assay [2] (setting [7]) it was 24% (inactive); in assay [2] (setting [8]) it was 85% (active); in assay [2] (at 50.0 µM), 1% (inactive). Further, the growth inhibition in assay [3] (setting [7]) is 36% (inactive); in assay [3] (setting [8]), 91% (active); in assay [3] (at 50.0 µM), 55.5% (inactive); in assay [4] (setting [7]), -10% (inactive); in assay [4] (setting [8]), 60% (inactive); in assay [4] (at 50.0 µM), -42.3% (inactive). Also, the growth inhibition in assay [5] (setting [7]) was 38% (inactive); in assay [5] (setting [8]), 96% (active); in assay [5] (at 50.0 µM), -15.7% (inactive); in assay [6] (setting [7]), 38% (inactive); in assay [6] (setting [8]) it was 93% (active); in assay [6] (at 50.0 µM), 44.8% (inactive).

For `CC(C)CCCC(C)C1CCC2C3CC=C4CC([n+]5cccc6ccccc65)CCC4(C)C3CCC12C` (stereo unspecified), the growth inhibition in assay [1] (setting [7]) is 78% (active); in assay [1] (setting [8]), 90% (active); in assay [1] (at 50.0 µM), 93.3% (active); in assay [2] (setting [7]), 11% (inactive); in assay [2] (setting [8]) it was 92% (active); in assay [2] (at 50.0 µM) it was 95.4% (active). Besides, the growth inhibition in assay [3] (setting [7]) was 60% (inactive); in assay [3] (setting [8]), 50% (inactive); in assay [3] (at 50.0 µM), 94.8% (active); in assay [4] (setting [7]) it was 39% (inactive); in assay [4] (setting [8]) it was 91% (active); in assay [4] (at 50.0 µM), 68% (inactive). Further, the growth inhibition in assay [5] (setting [7]) was 74% (active); in assay [5] (setting [8]), 89% (active); in assay [5] (at 50.0 µM), 92.2% (active); in assay [6] (setting [7]), 74% (active); in assay [6] (setting [8]), 89% (active); in assay [6] (at 50.0 µM), 95.2% (active).

`CN(C)C(=S)SC(=S)N(C)C`: the growth inhibition is 97% (active) and 96% (active) in assay [1] (setting [7]); 99% (active) and 98% (active) in assay [1] (setting [8]); 97.3% (active) and 99% (active) in assay [1] (at 50.0 µM); 98% (active) and 94% (active) in assay [2] (setting [7]); 99% (active) in assay [2] (setting [8]); 98.8% (active) and 98.5% (active) in assay [2] (at 50.0 µM). Also, the growth inhibition is 97% (active) and 94% (active) in assay [3] (setting [7]); 99% (active) in assay [3] (setting [8]); 99.2% (active) in assay [3] (at 50.0 µM); 97% (active) and 50% (inactive) in assay [4] (setting [7]); 97% (active) in assay [4] (setting [8]); 87% (active) and 97.2% (active) in assay [4] (at 50.0 µM). Besides, the growth inhibition in assay [5] (setting [7]) is 99% (active) and 88% (active); in assay [5] (setting [8]), 99% (active) and 98% (active); in assay [5] (at 50.0 µM), 98.5% (active) and 99.2% (active); in assay [6] (setting [7]) it was 99% (active) and 96% (active); in assay [6] (setting [8]) it was 99% (active); in assay [6] (at 50.0 µM), 98% (active) and 98.8% (active).

As for `CCCCCCCCCCCCCCCC(=O)NCC[N+](C)(C)C`, the growth inhibition in assay [1] (setting [7]) is 33% (inactive); in assay [1] (setting [8]) it was 99% (active); in assay [1] (at 50.0 µM), 99.5% (active); in assay [2] (setting [7]), 52% (inactive); in assay [2] (setting [8]) it was 100% (active); in assay [2] (at 50.0 µM) it was 99.7% (active). Also, the growth inhibition was 50% (inactive) in assay [3] (setting [7]); 99% (active) in assay [3] (setting [8]); 99.8% (active) in assay [3] (at 50.0 µM); 10% (inactive) in assay [4] (setting [7]); 99% (active) in assay [4] (setting [8]); 99.2% (active) in assay [4] (at 50.0 µM). The growth inhibition was 58% (inactive) in assay [5] (setting [7]); 100% (active) in assay [5] (setting [8]); 99.5% (active) in assay [5] (at 50.0 µM); 36% (inactive) in assay [6] (setting [7]); 99% (active) in assay [6] (setting [8]); 99.6% (active) in assay [6] (at 50.0 µM).

On to `O=S(=O)(O)c1ccc2cc(N=Nc3c(O)ccc4ccccc34)ccc2c1`, for which the growth inhibition in assay [1] (setting [7]) was 9% (inactive); in assay [1] (setting [8]), 15% (inactive); in assay [1] (at 50.0 µM) it was 19.9% (inactive); in assay [2] (setting [7]) it was 2% (inactive); in assay [2] (setting [8]) it was 12% (inactive); in assay [2] (at 50.0 µM), 5.45% (inactive). The growth inhibition in assay [3] (setting [7]) is 7% (inactive); in assay [3] (setting [8]), 72% (active); in assay [3] (at 50.0 µM) it was 75.3% (active); in assay [4] (setting [7]), -7% (inactive); in assay [4] (setting [8]), 0% (inactive); in assay [4] (at 50.0 µM), 33.4% (inactive). For the same molecule, the growth inhibition in assay [5] (setting [7]) is -2% (inactive); in assay [5] (setting [8]), -21% (inactive); in assay [5] (at 50.0 µM), 3.5% (inactive); in assay [6] (setting [7]), 2% (inactive); in assay [6] (setting [8]), 10% (inactive); in assay [6] (at 50.0 µM), 34.9% (inactive).
